# FMDV inh – antivirals against foot and mouth disease virus; FMDV antiviral cell-based qHTS; Potency, µM (series often up to 57.9 µM), inactives show at the highest dose activity change, negative = inhibition, usual class: inhibitors; 410,000 tested, 1.2% active; AID 1159524; calls by dose curve; tested in HEK293T cells; further: read-out not given here; potency means the concentration at half of the fitted maximal effect; nearly all actives have a fitted effect of over 45% in size
# Vaccinia Venus – vaccinia inhibition (Venus reporter); Potency, µM (doses to about 36.5 µM), inactives show at the top dose activity change, negative = inhibition, hits mostly inhibitors; 330,000 tested, 0.46% active; AID 720580; Vaccinia virus Venus reporter expression, fluorescence; calls by dose curve; tested in A549 cells; further: potency means the concentration at half of the fitted maximal effect; nearly all actives have a fitted effect of over 30% in size
# HCV inh – blocks hepatitis C virus | Potency, µM (highest dose often 41.8 µM), inactives show top-dose activity change, negative = inhibition, most hits filed as inhibitors | 340,000 tested, 3.4% active | Huh7.5.1 HCVcc-Cre infection, luciferase reporter, 44 h | AID 651820; further: potency means the concentration at half of the fitted maximal effect
#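 Antiviral activity was scored by luciferase reporter output from cells infected with HCVcc-Cre (~0.5 moi) in presence of compound, 44 h infection period, cells seeded 1,000/well 4 h prior.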
# Vaccinia mCherry – vaccinia inhibition (mCherry reporter). Vaccinia virus mCherry reporter infection, fluorescence. 310,000 tested, 0.63% active. Potency, µM (doses to about 36.5 µM), inactives show top-dose activity change, negative = inhibition, hits mostly inhibitors; calls by dose curve; tested in A549 cells; further: potency means the concentration at half of the fitted maximal effect; nearly all actives have a fitted effect of over 35% in size
# HCMV antiviral – human cytomegalovirus inhibition; activity change, negative = inhibition, % at 57.5 µM; 410,000 tested, 4.5% active; HFF cells, HCMV-luciferase reporter, 72 h; stronger effect = lower value; AID 1259415; in the data active means activity change below about -60%; inconclusive means no clear call, values can overlap the other calls; inactive means above about -39%
#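 Screen run at 2 compound doses on HFFs infected with reporter HCMV, MOI 1 PFU/cell. Luciferase activity from cell lysates at 72 h post infection gave inhibition relative to buffer-only and Salinomycin wells.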
# Giardia FBPA inh-1 – blocks Giardia fructose-bisphosphate aldolase activity; A8B2U2; purified Giardia FBPA; Potency, µM (doses to about 59.6 µM), for inactives: at the top dose activity, negative = inhibition, hits mostly inhibitors; 290,000 tested, 0.71% active; AID 2451; further: potency means the concentration at half of the fitted maximal effect; nearly all actives have a fitted effect of over 55% in size
#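 40 nM FBPA preincubated 10 min at RT with compound (up to 57.5 uM final), then substrate plus GAPDH/TPI/NAD/arsenate coupling and diaphorase/resazurin added. Fluorescence read after 20 min at RT, 525/598 nm.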
# Giardia growth – Giardia lamblia growth inhibition; shares compounds with Giardia FBPA inh-1; Giardia lamblia trophozoite growth inhibition; Potency, µM (top dose mostly 57.5 µM), for inactives: at the highest dose activity change, negative = inhibition, usual class: inhibitors; AID 2785; 1,500 tested, 5% active;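 further: potency means the concentration at half of the fitted maximal effect; trophozoites exposed to compound for 48 h at 37 °C; nearly all actives have a fitted effect of over 70% in size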
# Mammal cell tox – toxic to mammalian cells in Giardia aldolase counter-screen. AID 2786. shares compounds with Giardia FBPA inh-1. mammalian cell viability counter-screen, qHTS. Potency, µM (doses to about 57.5 µM), for inactives: at the highest dose viability change, negative = toxicity, actives largely listed as inhibitors. 1,500 tested, 4% active;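 further: Chinese hamster ovary cells used as mammalian cytotoxicity surrogate; viability measured as cellular ATP by luminescence; potency means the concentration at half of the fitted maximal effect; compound exposure lasted 48 h before reading; nearly all actives have a fitted effect of over 60% in size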
# Giardia FBPA inh-2 – confirmation of Giardia fructose-bisphosphate aldolase inhibitors. shares compounds with Giardia FBPA inh-1. purified Giardia aldolase enzyme activity, qHTS. Potency, µM (top dose mostly 57.5 µM), without a hit: top-dose activity change, negative = inhibition, usual class: inhibitors. 1,500 tested, 5% active; further: potency means the concentration at half of the fitted maximal effect; nearly all actives have a fitted effect of over 45% in size
# Rabbit aldolase – rabbit FBP aldolase inhibition by Giardia aldolase hits. shares compounds with Giardia FBPA inh-1. Rabbit muscle FBPA enzyme inhibition, selectivity counter-screen. Potency, µM (titrated, usually from 57.5 µM), inactives show top-dose activity, negative = inhibition, most hits filed as inhibitors. 1,500 tested, 4% active; further: potency means the concentration at half of the fitted maximal effect; nearly all actives have a fitted effect of over 60% in size
# Target sequence (P00883 whole entry, looked up): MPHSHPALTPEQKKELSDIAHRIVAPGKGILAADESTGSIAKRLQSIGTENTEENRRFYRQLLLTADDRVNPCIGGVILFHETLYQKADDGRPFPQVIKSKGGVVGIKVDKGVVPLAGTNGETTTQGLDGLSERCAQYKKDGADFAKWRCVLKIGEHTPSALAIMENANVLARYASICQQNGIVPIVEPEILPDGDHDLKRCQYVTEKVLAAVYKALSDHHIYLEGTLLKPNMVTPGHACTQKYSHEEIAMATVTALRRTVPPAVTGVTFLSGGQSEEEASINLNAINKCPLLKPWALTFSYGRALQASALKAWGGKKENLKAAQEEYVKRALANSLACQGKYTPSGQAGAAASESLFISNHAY
# GAPDH coupling – GAPDH inhibition flagged for Giardia aldolase hits; shares compounds with Giardia FBPA inh-1; GAPDH coupling enzyme counterscreen, biochemical, qHTS; Potency, µM (top dose mostly 57.5 µM), inactives show at the top dose activity change, negative = inhibition, hits mostly inhibitors; 1,500 tested, 6% active; further: potency means the concentration at half of the fitted maximal effect; nearly all actives have a fitted effect of over 55% in size
# Numbers without * were called inactive; i = inactive; ? = inconclusive; . = no result shown; [ ] = remark or other dose. A selection: hits, their analogues and other compounds. The true share with any hit is near 7.5%. Unless noted, the call rests on the fitted dose curve; in most records, active means well fitted curve in the direction sought with a large enough effect; inconclusive means small, poorly fitted or top-dose-only effect, or another doubt; inactive means no such curve, though single readings can be large; an effect the other way counts as inactive or inconclusive. On the % scale 0 is the no-effect control and ±100 the full control effect.
SMILES,FMDV inh,Vaccinia Venus,HCV inh,Vaccinia mCherry,HCMV antiviral,Giardia FBPA inh-1,Giardia growth,Mammal cell tox,Giardia FBPA inh-2,Rabbit aldolase,GAPDH coupling
CN(c1ccccc1)S(=O)(=O)c1ccc(C(=O)Nc2nnc(C3=COCCO3)o2)cc1,-10%,.,0%,.,-30,11µM*,?,22%,3%,15%,-9%
COc1ccc(CN2C(=O)C(n3cccc3)c3cc(OC)ccc32)cc1 (centres undefined),.,.,.,.,-23,.,.,.,.,.,.
O=C(CSc1cccc2cccnc12)Nc1cc(C(=O)O)cc(C(=O)O)c1,-11%,7%,11µM*,i,13,25µM*,-1%,-5%,8%,12%,18%
CC(C)Sc1nc2c(c(=O)[nH]c(=O)n2C)n1CC(O)COc1ccccc1 (centres undefined),-26%,-4%,5%,-7%,?,3%,.,.,.,.,.
CCc1nnc(N/N=C/c2ccc(O)c(OC)c2)n1N,-17%,.,5%,.,8,20µM*,3%[10.4 µM],1%,?,?,-20%
Cc1ccc(NC(=O)COc2ccc(N(C)S(=O)(=O)c3ccc(F)cc3)cc2)cc1,?,.,?,.,-37,.,.,.,.,.,.
COc1cc(C2NC(=O)C(C#N)=C(Nc3cccc(C)c3)S2)ccc1O (centres undefined),9%,.,14%,.,-10,14µM*,7%[10.4 µM],2%,-24%,4%,13%
CCCc1cc(=O)n2[nH]c(NC(=O)c3ccco3)nc2n1,1%,-6%,27%,-12%,49,16µM*,?,13%,-8%,-4%,-5%
NC(=S)NNC(=O)c1cccc(Cl)c1,-7%,-5%,10%,-7%,17,-30%,.,.,.,.,.
CSc1ccc(CN(C)CCc2ccccn2)cc1,-10%,.,18%,.,-24,14µM*,-9%[10.4 µM],3%,1%,0%,5%
Cc1ccc(CN2CCN(Cc3ccco3)CC2)cc1,-5%,.,6%,.,61,16µM*,-6%,2%,-2%,7%,-18%
COc1cc(CN2CCN(Cc3ccco3)CC2)cc(OC)c1,-10%,9%,15%,-10%,17,14µM*,?,-8%,4%,8%,0%
CCOc1ccc(N2CC(NC(=O)CCc3ccccc3)CC2=O)cc1 (centres undefined),-13%,-14%,.,-10%,-7,.,.,.,.,.,.
COC(=O)c1ccc(/C=C2/SC(=S)N(CCCC(=O)Nc3ccc(O)cc3)C2=O)cc1,-15%,.,10%,.,-32,.,.,.,.,.,.
COc1ccc(-c2csc(NC(C)c3nc4cc(Cl)c(Cl)cc4n3CCOCCO)n2)cc1 (centres undefined),-22%,-22%,?,?,31,.,.,.,.,.,.

# Bioassay records as filed in PubChem BioAssay.
